Active and inactive are the calls of the source. How the source made its calls: active means hit-call score of the fitted dose curve at least 0.9, where 1 is the maximum; inactive means score below 0.9.

Read-out in test [1]: Transforming growth factor beta 1 (TGFb1), TGFB1 (gene 7040)
The test is described as follows: BSK_KF3CT_TGFb1: BioMAP Diversity Plus: KF3CT Assay for Transforming growth factor beta 1 (TGFb1) Biomarker Activity (AID 2283072). To be noted: primary human keratinocytes with fibroblasts; actives raise or lower the signal. The essentials:
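Read-out: ELISA for TGF-b1 in keratinocyte/foreskin fibroblast human skin co-culture, 24 h after dosing; bidirectional curve fit vs DMSO baseline; gain or loss of signal scored.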

Read-out in test [2]: Matrix Metallopeptidase 9 (MMP9), MMP9 (gene 4318)
Briefly: BSK_KF3CT_MMP9: BioMAP Diversity Plus: KF3CT Assay for Matrix Metallopeptidase 9 (MMP9) Biomarker Activity (AID 2283074). To be noted: primary human keratinocytes with fibroblasts; actives raise or lower the signal. Summed up: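 ELISA read-out of MMP-9 at 24 h post-dosing in a co-culture of human skin keratinocytes and foreskin fibroblasts. Gain or loss of signal was fitted in both directions against DMSO.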

Read-out in test [3]: CD40, CD40 (gene 958)
The test is described as follows: BSK_LPS_CD40: BioMAP Diversity Plus: LPS Assay for CD40 Biomarker Activity (AID 2283076). To be noted: primary human HUVEC with PBMC; actives raise or lower the signal. The essentials:
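HUVEC plus PBMC co-culture stimulated with LPS; CD40 quantified by ELISA 24 h after compound dosing. Fitting was bidirectional relative to DMSO. SRB staining of parallel cultures flagged overt cytotoxicity.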

Read-out in test [4]: E-selectin (Homo sapiens) (UniProt P16581)
Briefly: BSK_LPS_Eselectin: BioMAP Diversity Plus: LPS Assay for Eselectin Biomarker Activity (AID 2283077). To be noted: primary human HUVEC with PBMC; actives raise or lower the signal. Summed up: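 Human umbilical vein endothelial cells co-cultured with PBMC under LPS stimulation; cell-surface E-selectin measured by ELISA 24 h after dosing. Change in either direction versus DMSO, with SRB total-protein staining in parallel cultures for cytotoxicity.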

Test [5] is described as follows: BSK_LPS_SRB: Viability Assessment in the BioMAP Diversity Plus: LPS Assay (AID 2283079).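 Further: total protein by sulforhodamine B absorbance as a cytotoxicity measure; measured one day after compound addition.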 To be noted: primary human HUVEC with PBMC. The essentials:
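Co-culture of human umbilical vein endothelial cells and PBMC, read 24 h after dosing. Total protein by 0.1% SRB staining after 10% TCA fixation, absorbance at 560 nm; bidirectional fit against DMSO.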

Read-out in test [6]: Interleukin-1 alpha (IL1a), IL1A (gene 3552)
The test is described as follows: BSK_LPS_IL1a: BioMAP Diversity Plus: LPS Assay for Interleukin-1 alpha (IL1a) Biomarker Activity (AID 2283080). To be noted: primary human HUVEC with PBMC; actives raise or lower the signal. The essentials:
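Human umbilical vein endothelial cells co-cultured with PBMC and stimulated with LPS; IL-1a measured by ELISA 24 h after dosing. Bidirectional fitting against DMSO; cytotoxicity checked by SRB staining in parallel cultures.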

Read-out in test [7]: Monocyte Chemoattractant Protein-1 (MCP1), CCL2 (gene 6347)
Briefly: BSK_LPS_MCP1: BioMAP Diversity Plus: LPS Assay for Monocyte Chemoattractant Protein-1 (MCP1) Biomarker Activity (AID 2283081). To be noted: primary human HUVEC with PBMC; actives raise or lower the signal. The essentials:
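Human umbilical vein endothelial cells co-cultured with PBMC, LPS-stimulated; secreted MCP-1 measured by ELISA 24 h after compound addition. Bidirectional curve fitting against DMSO baseline; SRB total-protein staining in parallel cultures for cytotoxicity.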

A short description of test [8]: BSK_LPS_PGE2: BioMAP Diversity Plus: LPS Assay for Prostaglandin E2 (PGE2) Biomarker Activity (AID 2283082). To be noted: primary human HUVEC with PBMC; actives raise or lower the signal. The essentials: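 ELISA read-out of PGE2 from human umbilical vein endothelial cells co-cultured with peripheral blood mononuclear cells under LPS, 24 h post-dose. Gain or loss of signal scored relative to DMSO baseline.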

Read-out in test [9]: Macrophage colony-stimulating factor (MCSF), CSF1 (gene 1435)
Briefly: BSK_LPS_MCSF: BioMAP Diversity Plus: LPS Assay for Macrophage colony-stimulating factor (MCSF) Biomarker Activity (AID 2283083). The settings on record: primary human HUVEC with PBMC; actives raise or lower the signal. Summed up:
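HUVEC–PBMC co-culture, M-CSF measured by ELISA 24 h after chemical dosing. Fitted in both directions relative to DMSO as negative control; overt cytotoxicity assessed by SRB total-protein staining in parallel cultures.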

Read-out in test [10]: Tissue Factor, F3 (gene 2152)
Briefly: BSK_LPS_TissueFactor: BioMAP Diversity Plus: LPS Assay for Tissue Factor Biomarker Activity (AID 2283084). To be noted: primary human HUVEC with PBMC; actives raise or lower the signal. The essentials: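 Human umbilical vein endothelial cells co-cultured with PBMC were dosed with compound. Cell-surface CD142 was measured by ELISA 24 h later. Activity was fitted bidirectionally against DMSO, with SRB total-protein staining in parallel cultures for cytotoxicity.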

Read-out in test [11]: Tumor necrosis factor (Homo sapiens) (UniProt P01375)
Briefly: BSK_LPS_TNFa: BioMAP Diversity Plus: LPS Assay for Tumour Necrosis Factor alpha (TNFa) Biomarker Activity (AID 2283085).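 Further: TNFa protein level quantified by ELISA in the co-culture.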 The settings on record: primary human HUVEC with PBMC; actives raise or lower the signal. The essentials: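 HUVEC/PBMC co-culture, LPS-stimulated; 24 h post-dose; TNFa by ELISA; gain or loss of signal fitted bidirectionally vs DMSO baseline.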

Read-out in test [12]: Vascular cell adhesion molecule 1 (VCAM1), VCAM1 (gene 7412)
Briefly: BSK_LPS_VCAM1: BioMAP Diversity Plus: LPS Assay for Vascular cell adhesion molecule 1 (VCAM1) Biomarker Activity (AID 2283086). The settings on record: primary human HUVEC with PBMC; actives raise or lower the signal. Summed up:
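ELISA read-out of VCAM-1 at 24 h post-dosing in an LPS-driven HUVEC/PBMC primary human co-culture; gain or loss of signal fitted bidirectionally against DMSO baseline. Cytotoxicity tracked in parallel cultures by SRB total-protein staining.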

Read-out in another test: CD38, CD38 (gene 952)
The test is described as follows: BSK_SAg_CD38: BioMAP Diversity Plus: SAg Assay for CD38 Biomarker Activity (AID 2283087). The settings on record: primary human HUVEC with PBMC; actives raise or lower the signal. Summed up: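 Measures CD38 on a human endothelial/PBMC co-culture driven by SEB and TSST-1, 24 h after compound exposure, using ELISA with fluorescence detection; DMSO defines baseline for bidirectional curve fitting.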

Read-out in test [13]: CD40, CD40 (gene 958)
Briefly: BSK_SAg_CD40: BioMAP Diversity Plus: SAg Assay for CD40 Biomarker Activity (AID 2283088). To be noted: primary human HUVEC with PBMC; actives raise or lower the signal. The essentials: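 HUVEC plus PBMC co-culture, superantigen-activated, with CD40 read by ELISA 24 h after dosing. Curves fitted in both directions against DMSO. Overt cytotoxicity checked by parallel SRB total-protein staining.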

Read-out in the next test: CD69, CD69 (gene 969)
The test is described as follows: BSK_SAg_CD69: BioMAP Diversity Plus: SAg Assay for CD69 Biomarker Activity (AID 2283089). The settings on record: primary human HUVEC with PBMC; actives raise or lower the signal. The essentials: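 HUVEC co-cultured with PBMC were dosed with chemical, and CD69 was measured by ELISA with fluorescence read-out 24 h later. Bidirectional curve fitting used DMSO as negative control and activity baseline.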

Read-out in test [14]: Monocyte Chemoattractant Protein-1 (MCP1), CCL2 (gene 6347)
Briefly: BSK_SAg_MCP1: BioMAP Diversity Plus: SAg Assay for Monocyte Chemoattractant Protein-1 (MCP1) Biomarker Activity (AID 2283090). To be noted: primary human HUVEC with PBMC; actives raise or lower the signal. Summed up: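 Values derive from bidirectional fitting of ELISA-measured MCP1 against DMSO controls. Readings were taken 24 h after dosing human vascular endothelial cells co-cultured with peripheral blood mononuclear cells under superantigen stimulation.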

Read-out in test [15]: E-selectin (Homo sapiens) (UniProt P16581)
Briefly: BSK_SAg_Eselectin: BioMAP Diversity Plus: SAg Assay for Eselectin Biomarker Activity (AID 2283091). The settings on record: primary human HUVEC with PBMC; actives raise or lower the signal. Summed up: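 Human umbilical vein endothelial cells co-cultured with peripheral blood mononuclear cells, SAg system. E-selectin is measured by ELISA 24 h after dosing and fitted bidirectionally against DMSO. Cytotoxicity is checked by SRB staining of parallel cultures.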

Read-out in test [16]: Interleukin-8 (IL8), CXCL8 (gene 3576)
Briefly: BSK_LPS_IL8: BioMAP Diversity Plus: LPS Assay for Interleukin-8 (IL8) Biomarker Activity (AID 2283078). To be noted: primary human HUVEC with PBMC; actives raise or lower the signal. Summed up:
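Human umbilical vein endothelial cells co-cultured with PBMC, LPS-stimulated, exposed to compound for 24 h. IL-8 quantified by ELISA; fitted in both directions against DMSO, with SRB total-protein staining of parallel cultures for cytotoxicity.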

Sequence of E-selectin (Homo sapiens) (P16581 whole entry, looked up): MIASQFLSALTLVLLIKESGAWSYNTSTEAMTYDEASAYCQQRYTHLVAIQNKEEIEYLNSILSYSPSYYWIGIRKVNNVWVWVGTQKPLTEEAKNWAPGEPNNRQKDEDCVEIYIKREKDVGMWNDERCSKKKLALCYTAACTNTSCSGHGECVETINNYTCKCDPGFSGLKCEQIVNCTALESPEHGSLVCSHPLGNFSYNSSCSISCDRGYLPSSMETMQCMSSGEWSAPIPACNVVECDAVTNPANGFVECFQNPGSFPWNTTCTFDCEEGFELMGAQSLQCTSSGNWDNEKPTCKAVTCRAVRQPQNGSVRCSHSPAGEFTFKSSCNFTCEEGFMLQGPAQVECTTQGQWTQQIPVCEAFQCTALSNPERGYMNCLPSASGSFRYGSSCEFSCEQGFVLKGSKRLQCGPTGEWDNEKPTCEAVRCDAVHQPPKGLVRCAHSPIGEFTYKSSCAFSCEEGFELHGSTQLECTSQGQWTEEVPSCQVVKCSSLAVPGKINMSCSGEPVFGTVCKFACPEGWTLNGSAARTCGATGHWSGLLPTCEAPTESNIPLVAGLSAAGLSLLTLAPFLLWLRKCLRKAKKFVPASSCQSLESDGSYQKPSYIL
Sequence of Tumor necrosis factor (Homo sapiens) (P01375 whole entry, looked up): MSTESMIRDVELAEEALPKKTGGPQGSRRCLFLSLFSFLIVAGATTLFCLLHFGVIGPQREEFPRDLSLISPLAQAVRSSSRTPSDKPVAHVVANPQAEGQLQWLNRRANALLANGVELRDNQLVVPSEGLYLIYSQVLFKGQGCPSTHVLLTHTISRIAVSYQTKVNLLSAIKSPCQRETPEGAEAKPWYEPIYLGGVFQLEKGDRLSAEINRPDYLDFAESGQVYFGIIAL

Regarding `COC(=O)c1ccccc1S(=O)(=O)NC(=O)Nc1nc(OC(F)F)cc(OC(F)F)n1`, the outcome is “inactive” in test [1]; “inactive” in test [2]; “inactive” with CD40, CD40 (gene 958) [3]; “inactive” in test [4]; “inactive” in test [5]; “inactive” in [6]. Besides, the outcome in test [7] was “inactive”; in test [8], “inactive”; in test [9], “inactive”; in test [10], “inactive”; in test [12], “inactive”; in the test with CD38, CD38 (gene 952), “inactive”. For the same compound, the outcome with CD40, CD40 (gene 958) [13] is “inactive”; in the test with CD69, CD69 (gene 969), “inactive”; in test [14], “inactive”; in test [15], “inactive”. For the same compound, in test [11], the AC50 – broadly, the concentration at which the activity in the assay is half-maximal – is 12 µM (active).

With `COCCO`, the outcome in [1] was “inactive”; in test [2] it was “inactive”; with CD40, CD40 (gene 958) [3], “inactive”; in [4], “inactive”; in [5], “inactive”; in [6] it was “inactive”. Moreover, the outcome is “inactive” in [7]; “inactive” in [8]; “inactive” in test [9]; “inactive” in test [10]; “inactive” in test [12]; “inactive” with CD38, CD38 (gene 952). For the same compound, the outcome is “inactive” in the test with CD40, CD40 (gene 958) [13]; “inactive” with CD69, CD69 (gene 969); “inactive” in test [14]; “inactive” in test [15].

Turning to `COC(=O)c1ccc(CNS(C)(=O)=O)cc1S(=O)(=O)NC(=O)Nc1nc(OC)cc(OC)n1`, the outcome in test [1] is “inactive”; in test [2] it was “inactive”; with CD40, CD40 (gene 958) [3], “inactive”; in test [4] it was “inactive”; in [16], “inactive”; in [5] it was “inactive”. The result in test [6], in test [7], in [8], in test [9], in [10] and in [12] was inactive. Besides, the outcome was “inactive” with CD38, CD38 (gene 952); “inactive” in the test with CD40, CD40 (gene 958) [13]; “inactive” with CD69, CD69 (gene 969); “inactive” in test [14]; “inactive” in test [15].

Source of the values: PubChem BioAssay (EPA / NIEHS).
